Read-out in assay [1]: E-selectin (Homo sapiens) (UniProt P16581)
Put plainly: BSK_3C_Eselectin: BioMAP Diversity Plus: 3C Assay for Eselectin Biomarker Activity (AID 2283015).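 Further: cell surface E-selectin protein quantified by ELISA 24 h after dosing.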 Conditions: primary human endothelial cells (HUVEC); actives raise or lower the signal. An outline of the steps: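 HUVEC, 3C stimulation; compound exposure 24 h; E-selectin by ELISA; gain- or loss-of-signal fitted bidirectionally vs DMSO baseline.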

Read-out in assay [2]: Interleukin-1 alpha (IL1a), IL1A (gene 3552)
Put plainly: BSK_BE3C_IL1a: BioMAP Diversity Plus: BE3C Assay for Interleukin-1 alpha (IL1a) Biomarker Activity (AID 2283016). The following applies: primary human bronchial epithelial cells; actives raise or lower the signal. An outline of the steps: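 Measured in human lung primary bronchial epithelial cells: IL-1a by ELISA at 24 h after dosing, with bidirectional fitting against DMSO.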

Read-out in assay [3]: Monocyte Chemoattractant Protein-1 (MCP1), CCL2 (gene 6347)
Put plainly: BSK_3C_MCP1: BioMAP Diversity Plus: 3C Assay for Monocyte Chemoattractant Protein-1 (MCP1) Biomarker Activity (AID 2283017). Conditions: primary human endothelial cells (HUVEC); actives raise or lower the signal. An outline of the steps:
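HUVEC, 3C system; 24 h chemical exposure; MCP-1 by ELISA; bidirectional curve fit vs DMSO baseline.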

Read-out in assay [4]: Human Leukocyte Antigen - DR isotype (HLADR), HLA-DRA (gene 3122)
Put plainly: BSK_3C_HLADR: BioMAP Diversity Plus: 3C Assay for Human Leukocyte Antigen - DR isotype (HLADR) Biomarker Activity (AID 2283019).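 On outcome: ELISA of cell-surface HLA-DR on HUVEC 24 h after dosing.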 Conditions: primary human endothelial cells (HUVEC); actives raise or lower the signal. An outline of the steps:
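HUVEC, 3C stimulation, 24 h post-dose; HLA-DR by ELISA; bidirectional curve fit vs DMSO baseline; gain or loss of signal scored.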

Read-out in assay [5]: Interleukin-8 (IL8), CXCL8 (gene 3576)
Put plainly: BSK_3C_IL8: BioMAP Diversity Plus: 3C Assay for Interleukin-8 (IL8) Biomarker Activity (AID 2283020). The following applies: primary human endothelial cells (HUVEC); actives raise or lower the signal. An outline of the steps: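 Using DMSO-treated wells as the baseline, bidirectional curve fitting was applied to ELISA-measured IL-8 from human umbilical vein endothelial cultures sampled 24 h after compound addition.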

Read-out in assay [6]: Monokine induced gamma interferon (MIG), CXCL9 (gene 4283)
Put plainly: BSK_3C_MIG: BioMAP Diversity Plus: 3C Assay for Monokine induced gamma interferon (MIG) Biomarker Activity (AID 2283021). Conditions: primary human endothelial cells (HUVEC); actives raise or lower the signal. An outline of the steps: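 ELISA-measured MIG in dosed HUVEC 3C cultures at 24 h, analysed by bidirectional fitting with DMSO defining baseline activity.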

Assay [7] in a line: BSK_3C_SRB: Viability Assessment in the BioMAP Diversity Plus: 3C Assay (AID 2283023).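 Further: cells read 24 h after compound dosing; fitted both ways against DMSO so a hit may be signal rise or drop.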 The following applies: primary human endothelial cells (HUVEC). An outline of the steps: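 HUVEC, 24 h post-dose; 10% TCA fix, 0.1% SRB stain, A560 nm. Bidirectional curve fit vs DMSO negative control.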
Assay [8] in a line: BSK_3C_Vis: BioMAP Diversity Plus: 3C Assay for Morphology Visualization (AID 2283025).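 Further: fitted both ways so gain or loss versus DMSO counts.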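 On AC50: light microscopy image of cell morphology used as background control.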 Conditions: primary human endothelial cells (HUVEC). An outline of the steps:
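Light-microscopy morphology readout, 24 h exposure, human primary umbilical vein endothelium; analysed relative to DMSO with bidirectional fitting.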

Read-out in assay [9]: Pselectin, SELP (gene 6403)
Put plainly: BSK_4H_Pselectin: BioMAP Diversity Plus: 4H Assay for Pselectin Biomarker Activity (AID 2283026). The following applies: primary human endothelial cells (HUVEC); actives raise or lower the signal. An outline of the steps: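 Bidirectional fits against DMSO gave the endpoint. Cells: primary human umbilical vein endothelium, chemical-treated for 24 h before ELISA detection of P-selectin.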

Assay [10] can be described thus: BSK_4H_SRB: Viability Assessment in the BioMAP Diversity Plus: 4H Assay (AID 2283027).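 Further: cells exposed to compound for 24 h before staining.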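 On AC50: curves fitted both ways versus DMSO so AC50 may be loss or gain.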 Conditions: primary human endothelial cells (HUVEC). An outline of the steps: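 HUVEC, 24 h post-dose; 10% TCA fix, 0.1% SRB stain, A560 nm. Total protein = overt cytotoxicity, parallel to biomarker read. Bidirectional fit vs DMSO baseline.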
A short description of assay [11]: BSK_BE3C_SRB: Viability Assessment in the BioMAP Diversity Plus: BE3C Assay (AID 2283028). The following applies: primary human bronchial epithelial cells. An outline of the steps: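 Primary human bronchial epithelium; chemical dosing, 24 h; 10% TCA fix, 0.1% SRB stain, A560; bidirectional fit vs DMSO baseline.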
Read-out in assay [12]: Thrombomodulin, THBD (gene 7056)
Put plainly: BSK_3C_Thrombomodulin: BioMAP Diversity Plus: 3C Assay for Thrombomodulin Biomarker Activity (AID 2283029). Conditions: primary human endothelial cells (HUVEC); actives raise or lower the signal. An outline of the steps: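 In a multiplexed primary-cell system, human umbilical vein endothelium received chemical and was assayed 24 h later for thrombomodulin by ELISA. Parallel cultures were SRB-stained (0.1% SRB after 10% TCA fixation, read at 560 nm) to flag cytotoxicity.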

The target in assay [13] is human Retinoid X Receptor beta (RXRb), RXRB (gene 6257) (UniProt P28702). Put plainly: ATG_RXRb_TRANS: Attagene TRANS-FACTORIAL HepG2 Assay for human Retinoid X Receptor beta (RXRb) (AID 2283013; active means hit-call score of the fitted dose curve at least 0.9, where 1 is the maximum). An outline of the steps: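 After a 24 h incubation with test chemical, transfected HepG2 cells carrying NR-Gal4 fusions and GAL4-UAS reporter transcription units yield RNA whose reporter cDNA is FAM-labelled, HpaI-cut and sized by capillary electrophoresis; increases over DMSO are scored.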

Assay [14] deals with human Thyroid Receptor alpha (THRa1), THRA (gene 7067) (UniProt P10827). Put plainly: ATG_THRa1_TRANS: Attagene TRANS-FACTORIAL HepG2 Assay for human Thyroid Receptor alpha (THRa1) (AID 2283014; active means hit-call score of the fitted dose curve at least 0.9, where 1 is the maximum). An outline of the steps: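 Transient HepG2 transfection, NR-Gal4 chimera driving GAL4-UAS reporters; 24 h compound exposure; total RNA, oligo(dT) RT, PCR, fluorescent primer extension, capillary electrophoresis. Upward direction vs DMSO control.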

In assay [15] the target is human Vitamin D Receptor (VDR), VDR (gene 7421) (UniProt P11473). Put plainly: ATG_VDR_TRANS: Attagene TRANS-FACTORIAL HepG2 Assay for human Vitamin D Receptor (VDR) (AID 2283022; active means hit-call score of the fitted dose curve at least 0.9, where 1 is the maximum). An outline of the steps:
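RT-PCR/capillary electrophoresis read-out of reporter mRNA induction in transiently transfected HepG2; 24 h dosing; chimeric NR-Gal4 (TRANS format); gain-of-signal fit against DMSO baseline.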

Read-out in assay [16]: Monocyte Chemoattractant Protein-1 (MCP1), CCL2 (gene 6347)
Put plainly: BSK_4H_MCP1: BioMAP Diversity Plus: 4H Assay for Monocyte Chemoattractant Protein-1 (MCP1) Biomarker Activity (AID 2283018). The following applies: primary human endothelial cells (HUVEC); actives raise or lower the signal. An outline of the steps:
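Primary human umbilical vein endothelium is exposed to chemical for 24 h before MCP-1 is assayed by ELISA. Concentration-response fitted bidirectionally relative to DMSO.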

Read-out in assay [17]: Matrix Metallopeptidase 1 (MMP1), MMP1 (gene 4312)
Put plainly: BSK_BE3C_MMP1: BioMAP Diversity Plus: BE3C Assay for Matrix Metallopeptidase 1 (MMP1) Biomarker Activity (AID 2283024). The following applies: primary human bronchial epithelial cells; actives raise or lower the signal. An outline of the steps: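 In this multiplexed primary-cell system, human bronchial epithelium received chemicals for 24 h before an ELISA for MMP1. Values reflect bidirectional fits normalised to the DMSO baseline.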

Values joined by “and” are separate entries in the source; they are usually repeats but may differ in a detail not shown here. Equal entries are not always repeated. Inconclusive results are not listed. The source holds several records for some structures; these can differ, active in one and inactive in another. Active and inactive are the calls of the source. How the source made its calls, unless noted: active means hit-call score of the fitted dose curve at least 0.9, where 1 is the maximum; inactive means score below 0.9.

human Vitamin D Receptor (VDR), VDR (gene 7421), sequence (P11473 whole entry, looked up, the tested form may be a part): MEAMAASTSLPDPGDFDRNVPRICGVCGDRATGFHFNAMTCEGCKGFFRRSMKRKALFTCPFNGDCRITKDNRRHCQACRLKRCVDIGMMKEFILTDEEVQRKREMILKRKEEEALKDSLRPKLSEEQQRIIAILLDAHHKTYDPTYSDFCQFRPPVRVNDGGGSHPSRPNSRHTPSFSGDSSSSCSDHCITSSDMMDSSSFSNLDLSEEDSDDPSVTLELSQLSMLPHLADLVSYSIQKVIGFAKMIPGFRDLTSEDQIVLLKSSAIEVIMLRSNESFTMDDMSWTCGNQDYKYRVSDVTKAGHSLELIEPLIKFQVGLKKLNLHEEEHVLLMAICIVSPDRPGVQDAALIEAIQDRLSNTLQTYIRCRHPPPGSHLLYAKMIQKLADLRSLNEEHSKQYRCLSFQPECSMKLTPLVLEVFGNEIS
human Thyroid Receptor alpha (THRa1), THRA (gene 7067), sequence (P10827 whole entry, looked up, the tested form may be a part): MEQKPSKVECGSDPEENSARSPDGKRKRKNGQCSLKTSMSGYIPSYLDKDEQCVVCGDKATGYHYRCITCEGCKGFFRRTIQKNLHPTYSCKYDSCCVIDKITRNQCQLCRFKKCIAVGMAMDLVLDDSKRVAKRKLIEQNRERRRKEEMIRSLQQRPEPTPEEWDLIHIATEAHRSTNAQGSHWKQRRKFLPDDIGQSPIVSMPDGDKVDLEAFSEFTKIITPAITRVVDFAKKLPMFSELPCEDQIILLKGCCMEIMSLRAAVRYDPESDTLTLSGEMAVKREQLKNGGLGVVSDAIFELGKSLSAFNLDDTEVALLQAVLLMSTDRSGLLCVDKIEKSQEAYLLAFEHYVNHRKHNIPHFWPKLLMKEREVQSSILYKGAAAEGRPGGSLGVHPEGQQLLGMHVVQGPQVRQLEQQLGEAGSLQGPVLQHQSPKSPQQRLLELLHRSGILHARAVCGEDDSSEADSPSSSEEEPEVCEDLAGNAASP
human Retinoid X Receptor beta (RXRb), RXRB (gene 6257), sequence (P28702 whole entry, looked up, the tested form may be a part): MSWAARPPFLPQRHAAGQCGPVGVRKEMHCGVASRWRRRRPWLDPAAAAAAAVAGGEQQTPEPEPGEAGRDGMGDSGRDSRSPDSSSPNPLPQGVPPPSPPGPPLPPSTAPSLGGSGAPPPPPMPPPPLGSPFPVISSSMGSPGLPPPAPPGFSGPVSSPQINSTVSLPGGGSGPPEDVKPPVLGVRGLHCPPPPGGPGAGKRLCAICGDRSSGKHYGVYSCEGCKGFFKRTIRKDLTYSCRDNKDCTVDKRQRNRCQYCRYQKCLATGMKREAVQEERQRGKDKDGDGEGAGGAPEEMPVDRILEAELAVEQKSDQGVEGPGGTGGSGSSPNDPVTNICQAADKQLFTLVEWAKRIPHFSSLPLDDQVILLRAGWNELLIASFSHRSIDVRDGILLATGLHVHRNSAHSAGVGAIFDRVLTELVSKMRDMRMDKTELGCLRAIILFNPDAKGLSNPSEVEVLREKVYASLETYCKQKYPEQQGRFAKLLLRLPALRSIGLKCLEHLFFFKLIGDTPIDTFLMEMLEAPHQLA
E-selectin (Homo sapiens), sequence (P16581 whole entry, looked up): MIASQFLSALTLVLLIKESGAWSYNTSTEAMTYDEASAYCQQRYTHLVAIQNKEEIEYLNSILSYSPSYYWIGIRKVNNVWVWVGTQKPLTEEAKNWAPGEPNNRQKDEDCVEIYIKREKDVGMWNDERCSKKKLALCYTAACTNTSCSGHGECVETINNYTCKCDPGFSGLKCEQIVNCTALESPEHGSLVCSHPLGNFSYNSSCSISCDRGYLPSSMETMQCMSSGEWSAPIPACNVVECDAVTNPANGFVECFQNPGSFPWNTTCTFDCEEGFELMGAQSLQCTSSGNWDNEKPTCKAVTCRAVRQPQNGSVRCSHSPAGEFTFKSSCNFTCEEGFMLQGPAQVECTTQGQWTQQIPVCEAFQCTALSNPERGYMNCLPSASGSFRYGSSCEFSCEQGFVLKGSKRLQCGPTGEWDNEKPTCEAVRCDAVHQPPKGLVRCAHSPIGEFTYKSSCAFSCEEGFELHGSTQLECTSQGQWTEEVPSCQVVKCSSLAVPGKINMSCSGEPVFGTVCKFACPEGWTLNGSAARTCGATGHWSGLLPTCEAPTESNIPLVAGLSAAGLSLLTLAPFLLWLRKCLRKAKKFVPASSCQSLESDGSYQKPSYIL

Regarding `C1CNCCN1`, the outcome in [1], in assay [2], in [3], in [4], in assay [5] and in assay [6] was inactive. Also, the result in [7], in [8], in assay [9], in assay [10], in assay [11] and in assay [12] was inactive.
With `CCC(C)N` (configuration not stated), in [13], the result was inactive.
In the case of `CCCCC(CC)COS(=O)(=O)O` (configuration not stated), the result in assay [14] and in [15] was inactive.
Take `CN(C)Cc1cc(CN(C)C)c(O)c(CN(C)C)c1`: the compound was called inactive in [14].
In the case of `CCCCCCCCCCCCCCCCCCOS(=O)(=O)O`, the AC50 – broadly, the concentration giving half of the maximal activity seen – in [13] is 34.3 µM (active); in assay [15], 119 µM (active). Moreover, the result in assay [14] was inactive.
For `C=CC(C)(CCC=C(C)C)OC(=O)C=Cc1ccccc1` (configuration not stated), the compound was classed as inactive in assay [13], in [14] and in [15].
Turning to `C[Si](C)(C)N[Si](C)(C)C`, the compound was classed as inactive in assay [13], in [14] and in assay [15].
Regarding `O=C(O)C1CCC(C(=O)O)CC1` (configuration not stated), the outcome in assay [13] and in assay [15] was inactive.
Consider `Oc1ccccc1Cc1ccccc1O`, for which the call in [13], in assay [14], in [2], in assay [3], in [4] and in [6] was inactive. Besides, the compound was classed as inactive in [15], in assay [7], in [9], in assay [10], in [11] and in assay [12]. Besides, the half-maximal activity concentration (AC50) is 1.72 µM (active) in assay [3]; 4.2 µM (active) and 10.9 µM (active) in assay [16]; 11.7 µM (active) in assay [12].
In the case of `COC(=O)C=Cc1ccccc1`, the compound was called inactive in assay [13] and in [14].
As to `CCCCCCCOC(=O)c1ccc(O)cc1`, the AC50 in assay [13] is 11.1 µM (active).
Take `c1ccc2sc(SSN3CCOCC3)nc2c1`: the result in assay [13], in [14], in assay [2], in assay [5], in [6] and in assay [15] was inactive. The result in [17] and in [11] was inactive. Also, the AC50 in assay [3] is 14.2 µM (active); in [4], 5.37 µM (active); in assay [7] it was 6.19 µM (active); in assay [8], 8.8 µM (active); in [9] it was 4.4 µM (active); in [10], 5.2 µM (active).
Take `CC1CCC(=O)C1=O` (configuration not stated): in [13], the AC50 is 59.8 µM (active). In addition, the compound was classed as inactive in [15].
In the case of `CC1CC(=O)CC(C)(C)C1` (configuration not stated), the call in [15] was inactive.
With `Nc1ccc(C(=O)OCCCOC(=O)c2ccc(N)cc2)cc1`, the result in [14] and in assay [15] was inactive.
As for `O=C1CCCCCCCCCCCN1`, the AC50 in assay [13] is 33.8 µM (active). Further, the outcome in assay [2], in [3], in assay [4], in assay [5], in [6] and in [7] was inactive. Moreover, the outcome in assay [17], in assay [8], in [9], in [10], in [11] and in assay [12] was inactive.
In the case of `CCCCCCOc1ccc(N)cc1`, in assay [15], the result was inactive.
Take `O=C(Oc1ccccc1)c1ccccc1C(=O)Oc1ccccc1`: the result in assay [2], in assay [3], in assay [6], in assay [8], in [9] and in assay [10] was inactive. For the same compound, the outcome in assay [11] and in assay [12] was inactive. Also, the AC50 in assay [4] and in [7] was 20 µM (active) throughout.
On to `[Cl][Eu]([Cl])[Cl]`, for which the call in [13] was inactive.
Turning to `CCCCCOC(=O)CCCCC`, the call in [14] was inactive.
As for `Cc1cc(C)n(CO)n1`, the outcome in assay [13] and in [15] was inactive.
`CO[Si](C)(C)OC`: the outcome in [14] was inactive.
On to `CCCCCCO`, for which the compound was classed as inactive in [13] and in [15].
For the compound `CCCC=C(C=O)CC`, in assay [15], the call was inactive.
Take `CCOB(OCC)OCC`: the compound was classed as inactive in assay [13], in [14] and in assay [15].
On to `CC(C)COC(=O)CC(C(=O)OCC(C)C)S(=O)(=O)O` (configuration not stated), for which the outcome in assay [13] and in [15] was inactive.
As for `CC(C)CCCCCOC(=O)CS`, the call in assay [13], in assay [2], in [3], in [16], in assay [4] and in [6] was inactive. Further, the outcome in [7], in assay [17], in assay [8], in assay [9], in assay [10] and in assay [11] was inactive. Besides, in assay [12], the result was inactive.
With `O=C(Oc1ccccc1)c1ccccc1O`, the result in assay [13] and in assay [14] was inactive.
`C1CCSC1`: the result in assay [13] and in assay [14] was inactive.
In the case of `C=CC(=O)NC(C)(C)C`, the compound was called inactive in assay [13], in assay [1], in [2], in assay [3], in assay [16] and in assay [4]. In addition, the outcome in assay [6], in assay [15], in [7], in assay [8], in [9] and in assay [10] was inactive. Also, the result in [11] and in assay [12] was inactive.

The values above are taken from PubChem BioAssay (EPA / NIEHS).
